Test results as given in the OligoGym collection.

biological target: TTLL4; assay: pooled miR-30 sensor sort-seq; sequence = guide strand; details: shRNA
Further: reference of the scale not given here.

Sequence	sensor-assay potency score (higher = more potent)
TCGCACATACATCTTGAGCAGG	-1.1
TTCTTCTGTATCTTCAGTCTCA	0.119
TTGCTAGTCTCTGATTTGCTGA	-0.807
TTGATCACAGGTAACGTCTGGG	0.356
TTTTTATTGACACTGTAGTTGG	-0.76
TTAGCTTCTGATGCTCTCGAAT	-0.842
TAGTTTTGACAACAACATCCTT	-0.466
AGTTTTGACAACAACATCCTTT	-0.763
TTGAGTATCACGTCATCCTTTG	-0.629
TTTGACAACAACATCCTTTATC	-1.2
TGTATCTTCAGTCTCAGCCTGA	0.277
TTTATTGACACTGTAGTTGGTC	0.947

biological target: TTYH3; assay: as above; details: shRNA

Sequence	sensor-assay potency score (higher = more potent)
TAGAATCCCACTGCGATGCCGG	-0.487
ATGATGACACACCAGGCCGTGC	-1.46
TAGCCCAGCCACCTGTACCAGT	-1.16
TTTTGCTGCCAGGTGTGCGGGA	-0.687
TATTTGGCTCTCATGCTGGAGG	-0.854
TAGCAGAAGCCGGTCAGCGCTT	-0.823
AAGCTCAGCCACGACATCCTGC	-0.514
TTGCCGTAGAATCCCACTGCGA	-1.44
TAGTCGGTGTCCTCGGGCCGGA	-1.53
TTGCACGTAGTCCAGATGCAGG	-1.46
TTGGCTCTCATGCTGGAGGTGT	-0.0842
TTCAGCACCTCCTGGACGCGGA	-0.58
